“And” between values parts separate entries of the source, which are not always exact repeats. Identical values can stand only once. Results filed as inconclusive are left out. The source made the active and inactive calls. How the source made its calls: active means hit-call score of the fitted dose curve at least 0.9, where 1 is the maximum; inconclusive means response in the unintended direction; inactive means score below 0.9.

Nucleoli Translocation, AR (gene 367), sequence (P10275 whole entry, looked up, the tested form may be a part): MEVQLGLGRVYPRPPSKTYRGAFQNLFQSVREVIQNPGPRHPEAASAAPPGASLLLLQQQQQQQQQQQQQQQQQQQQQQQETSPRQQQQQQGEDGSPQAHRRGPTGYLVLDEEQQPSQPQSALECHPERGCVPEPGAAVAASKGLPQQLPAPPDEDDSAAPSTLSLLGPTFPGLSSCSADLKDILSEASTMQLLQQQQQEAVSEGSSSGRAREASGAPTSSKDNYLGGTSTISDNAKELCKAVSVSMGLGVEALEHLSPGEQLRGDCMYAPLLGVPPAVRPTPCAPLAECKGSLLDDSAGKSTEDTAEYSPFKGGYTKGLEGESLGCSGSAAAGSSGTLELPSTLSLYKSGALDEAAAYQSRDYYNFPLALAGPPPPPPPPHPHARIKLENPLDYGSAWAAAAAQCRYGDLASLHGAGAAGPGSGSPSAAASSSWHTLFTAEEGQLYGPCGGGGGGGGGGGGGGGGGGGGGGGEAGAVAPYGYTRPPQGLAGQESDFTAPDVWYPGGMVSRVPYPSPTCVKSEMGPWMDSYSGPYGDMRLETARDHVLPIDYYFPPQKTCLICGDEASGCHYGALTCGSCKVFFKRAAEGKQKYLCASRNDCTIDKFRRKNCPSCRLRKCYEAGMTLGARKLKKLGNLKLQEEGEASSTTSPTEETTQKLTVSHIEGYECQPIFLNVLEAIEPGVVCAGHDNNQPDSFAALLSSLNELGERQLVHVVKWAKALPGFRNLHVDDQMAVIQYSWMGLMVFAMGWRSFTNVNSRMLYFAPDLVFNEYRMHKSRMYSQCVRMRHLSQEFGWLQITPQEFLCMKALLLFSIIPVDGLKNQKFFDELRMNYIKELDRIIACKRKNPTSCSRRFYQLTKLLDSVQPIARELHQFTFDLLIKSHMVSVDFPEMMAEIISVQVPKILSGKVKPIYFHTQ

This test concerns the target Nucleoli Translocation, AR (gene 367) (UniProt P10275). The experiment in a line: UPITT_HCI_U2OS_AR_TIF2_Nucleoli_Antagonist: University of Pittsburgh U2OS Androgen Receptor-Transcriptional Intermediary Factor 2 (AR-TIF2) Antagonism High Content Imaging Assay for Nucleoli Translocation (AID 2283997). The text has this:
UPITT_AR_TIF2_PPIB is a cell-based, high-content imaging assay that uses U2OS, a human osteosarcoma cell line, expressing a human androgen receptor fused to red fluorescent protein and the coactivator TIF2 fused to green fluorescent protein. UPITT_HCI_U2OS_AR_TIF2_Nucleoli_Antagonist is one of four assay components measured from the UPITT_AR_TIF2_PPIB assay. It is designed to make measurements of red fluorescence localized in the nucleolar region of the cell nucleus as detected with high-content fluorescent imaging.Data from the assay component UPITT_HCI_U2OS_AR_TIF2_Nucleoli_Antagonist was analyzed into 1 assay endpoint. This assay endpoint, UPITT_HCI_U2OS_AR_TIF2_Nucleoli_Antagonist, was analyzed in the positive analysis fitting direction relative to DHT as the baseline of activity. Using a type of binding reporter, measures of receptor for loss-of-signal activity can be used to understand the binding at the pathway-level as it relates to the gene AR.
Daughter plates containing 2 uL of 10 mM compounds in DMSO were prepared and replicated from the 384-well Library of Pharmacologically Active Compounds (LOPAC) master plates using the Bravo outfitted with a 384-well transfer head. Aluminum adhesive plate seals were applied with an Abgene Seal-IT 100 (Rochester, NY) plate sealer, and the plates were stored at -20 C in a Matrical MatriMinistore (Spokane, WA) automated compound storage and retrieval system. For screening, LOPAC daughter plates were withdrawn from -20C storage, thawed to ambient temperature, centrifuged 1-2 min at 50 g, and the plate seals were removed before the transfer of 98 uL of serum-free tissue culture medium (SFM) into wells using the BioTek Microflo liquid handler (BioTek, Winooski, VT) to generate a 200 uM intermediate stock concentration of library compounds (2.0% DMSO). The diluted compounds were mixed by repeated aspiration and dispensation using a 384-well P30 dispensing head on the Evolution P3 (EP3) liquid handling platform (PerkinElmer, Waltham, MA) and then 5 uL of diluted compounds was transferred to the wells of assay plates. In the LOPAC screen, compounds were individually tested at a final concentration of 20 uM (0.2% DMSO). After the diluted compounds had been transferred from the daughter plates to the primary HCS assay plates, aluminum adhesive plate seals were applied and the diluted daughter plates were stored frozen at -20C. To confirm active compounds identified in the primary screen, we withdrew the LOPAC daughter plates containing the 200 uM intermediate concentration of library compounds (2.0% DMSO) from -20C storage, thawed them to ambient temperature, centrifuged them for 1-2 min at 50 g, and removed the plate seals. A work list was generated to direct the Multiprobe Janus liquid handling platform (PerkinElmer) to cherry pick 75 uL from the wells of the diluted daughter plates that were flagged active in the primary screen and to reformat these into a 384-well plate hit confirmation daughter plate. Five microliters of primary HCS active compounds was then transferred into triplicate wells of assay plates using a 384-well P30 dispensing head on the Evolution P3 (EP3) liquid handling platform (PerkinElmer). […] Daughter plates containing 2 uL of the serially diluted compounds in DMSO were prepared and replicated from the 384-well serial dilution master plates using the Bravo outfitted with a 384-well transfer head. Aluminum adhesive plate seals were applied and plates were stored at -20C. […] The ImageXpress Ultra (IXU) platform (Molecular Devices LLC, Sunnyvale, CA) and The ImageXpress Micro (IXM) platform were used for imaging.
Take `O=c1[nH]c2c(c(=O)n1C1CCCCC1)CCC2`: the molecule was classed as inactive. For the molecule `c1ccc2cc3c(cc2c1)-c1cccc2cccc-3c12`, the AC50 (in general, the concentration at which the activity in the assay is half-maximal) was 1.19 µM (active).

Take `O=CNC(N1CCN(C(NC=O)C(Cl)(Cl)Cl)CC1)C(Cl)(Cl)Cl` (stereo unspecified): the result was inactive. For the molecule `CCCCC(CC)COC(=O)c1cc(Br)c(Br)c(Br)c1Br` (stereo unspecified), the result was inactive.

Regarding `COc1cc(OC)nc(Oc2cccc(Oc3nc(OC)cc(OC)n3)c2C(=O)O)n1`, the molecule was classed as inactive. With `CC1(C)[C@H](C(=O)O[C@H](C#N)c2cccc(Oc3ccccc3)c2)[C@@H]1C=C(Br)Br`, the result was inactive. In the case of `CNC(=O)Oc1cc(C)c(SC)c(C)c1`, the AC50 is 24 µM (active) and 26.6 µM (active). For the molecule `ClC1=C(Cl)[C@]2(Cl)[C@H]3[C@H]([C@H](Cl)C(Cl)[C@@H]3Cl)[C@@]1(Cl)C2(Cl)Cl` (stereo partly specified), the call was inactive. In the case of `Cc1ccc(C)c2ccccc12`, the outcome was inactive.

As for `O=S1OC[C@@H]2[C@H](CO1)[C@]1(Cl)C(Cl)=C(Cl)[C@]2(Cl)C1(Cl)Cl` (stereo partly specified), the molecule was classed as inactive. Same read-out and setting: as for `COP(=S)(OC)SCC(=O)N(C)C=O`, the entry is “inactive”; as for `CN(C)N`, “inactive”; as for `c1ccc2c(c1)CCCC2`, “inactive”. With `C=COCCCl`, the call was inactive. On to `C[n+]1ccc(-c2cc[n+](C)cc2)cc1`, for which the outcome was inactive.

Turning to `O=C(NCNC(=O)NC1C(=O)NC(=O)N1CO)NC1C(=O)NC(=O)N1CO` (stereo unspecified), the AC50 was 50 µM (active).
